Sampled rows, rich in hits. Any-hit rate of the full collection: about 5.9%.
HepG2 tox = HepG2 cytotoxicity, counter-screen for TGF-b inhibitors | HepG2 CAGA-GFP viability, ATP luminescence, 18 h | Potency, µM (top dose mostly 46.1 µM), for inactives: top-dose activity change, negative = cytotoxicity, actives largely listed as cytotoxic | 410,000 tested, 0.76% active
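CellTiter-Glo luminescence gave cytotoxicity after 18 hours at 37 degrees C. The cells were HepG2 CAGA-GFP in 1% FBS DMEM, stimulated with 500 pg/mL TGF-beta after compound addition. %Activity was normalised to no-cell wells (complete cell-killing) and DMSO (no toxicity), and curves were fitted and classified.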
KB-V1 MDR tox = kills drug-selected multidrug resistant KB-V1 cells. KB-V1 MDR cells viability, CellTiter-Glo, 72 h. AID 1347076. Potency, µM (highest dose often 46.1 µM), usual class: cytotoxic. 400,000 tested, 3.4% active; further: on the % scale 0 is the no-effect control and ±100 the full control effect; nearly all actives have a fitted effect of over 60% in size
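Following 72 h at 37 degrees C with compound, KB-V1 cell viability was read by CellTiter-Glo luminescence, medium being phenol-red-free DMEM plus 10% FBS; concentration-response parameters came from normalized, curve-fitted qHTS data.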
KB-3-1 tox = kills parental KB-3-1 adenocarcinoma cells; AID 1347075; Potency, µM (doses to about 46.1 µM), actives largely listed as cytotoxic; 400,000 tested, 1.4% active; KB-3-1 viability, CellTiter-Glo ATP luminescence, 72 h; further: on the % scale 0 is the no-effect control and ±100 the full control effect; nearly all actives have a fitted effect of over 60% in size
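Parental KB-3-1 viability, qHTS format: 72 h compound exposure, 37 °C; CellTiter-Glo; media-only wells and DMSO plates as controls; concentration-effect fits on corrected data.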
ATXN2 expr inh = ATXN2 expression inhibition. 360,000 tested, 0.72% active. HEK-293 ATXN2-luciferase reporter, luminescence, 24 h. Potency, µM (doses to about 57 µM), for inactives: top-dose activity change, negative = inhibition, hits mostly inhibitors; further: on the % scale 0 is the no-effect control and ±100 the full control effect; nearly all actives have a fitted effect of over 55% in size
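qHTS (up to 57 uM final) was run with 24 h compound exposure of reporter cells at 37 °C. Each well was multiplexed: SteadyGlo luminescence measured ATXN2-luciferase expression after a fluorogenic Gly-Phe-AFC viability readout (25 uM final).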
ATXN viability = viability counter-screen for ATXN expression inhibitors. S2 cells (HEK-293 line with an ATXN2-luciferase reporter) viability, CellTiter-Fluor protease fluorescence, 24 h. Potency, µM (titrated, usually from 56.7 µM), hits mostly cytotoxic. 400,000 tested, 0.49% active; further: nearly all actives have a fitted effect of over 40% in size
TGFb inhibitor = blocks TGF-b signaling; HepG2 CAGA-GFP TGF-b/SMAD3 reporter, GFP fluorescence, 18 h; TGF-beta stimulated, 500 pg/mL final; Potency, µM (series often up to 46.1 µM), without a hit: at the highest dose activity, negative = inhibition, hits mostly inhibitors; 410,000 tested, 1.2% active; further: on the % scale 0 is the no-effect control and ±100 the full control effect; nearly all actives have a fitted effect of over 65% in size
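HEPG2 CAGA-GFP cells (1000/well, DMEM with 1% FBS) were pre-incubated 2 h at 37 degrees C, given compound by pin tool, then stimulated with TGF-beta at 500 pg/mL final for 18 h before per-cell GFP fluorescence imaging.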
* = called active by the depositor; i = inactive; ? = inconclusive; . = not tested or not shown; ! = repeats disagree. The call rests on the fitted dose curve; in most records, active means well fitted curve in the direction sought with a large enough effect; inconclusive means small, poorly fitted or top-dose-only effect, or another doubt; inactive means no such curve, though single readings can be large; an effect the other way counts as inactive or inconclusive. Potency means the concentration at half of the fitted maximal effect.

SMILES	HepG2 tox	KB-V1 MDR tox	KB-3-1 tox	ATXN2 expr inh	ATXN viability	TGFb inhibitor
CCOC(=O)C(CC)Sc1ncnc2sc3c(c12)CCCC3 (stereo not drawn)	-0.6%	i	i	-2.7%	i	9.5%
O=C(CSc1nc2nc(-c3cccs3)cc(C(F)(F)F)c2c(=O)[nH]1)Nc1ccc(F)c(F)c1	-54.2%	?	14.6µM*	?	i	?
CS(=O)(=O)c1ccc(S(=O)CC(=O)OCc2ccccc2)c([N+](=O)[O-])c1 (stereo not drawn)	7.08µM*	i	i	?	.	4.47µM*
CCOC(=O)c1c(CSC(=N)N)n(-c2ccc(Br)cc2)c2cc(Br)c(OC(C)=O)cc12	-19.0%	i	i	10.8%	i	10.4%
O=NN(CCc1ccncc1)c1ccc(OCc2ccccc2)cc1	-27.3%	3.26µM*	i	-22.5%	i	-15.0%
Cc1c(Cl)c([N+](=O)[O-])nn1Cc1ccc(C(=O)Nc2ccc(Cl)cn2)o1	0.2%	3.66µM*	i	-1.1%	i	-3.4%
O=C(Nc1cccc(C(F)(F)F)c1)C1CCCN(S(=O)(=O)c2cccc3nsnc23)C1 (stereo not drawn)	-17.3%	i	i	-12.1%	i	6.31µM*
Cc1ccc(Nc2c(-c3ccccn3)nc3ccc(Br)cn23)cc1	9.5%	?	i	11.5%	i	-34.2%
Cc1cc(C)n2ncc(C(=O)NC(C)C)c2n1	.	i	i	.	.	.
Cc1ccc(C)c(NC(=O)CSc2nc3nc(-c4cccs4)cc(C(F)(F)F)c3c(=O)[nH]2)c1	-38.5%	i	i	-34.7%	i	15.8µM*
COc1cccc(NC(=O)CN(C)CC(=O)c2c(C)[nH]c3ccccc23)c1	-18.3%	i	i	-16.4%	?	-16.1%
Clc1ccccc1-c1nc2ccccc2c2nc3ccccc3n12	-4.7%	4.11µM*	?	-7.1%	i	0.3%
O=C(Cn1cnc2nc3c(cc2c1=O)CCCC3)N1CCN(c2ccccc2)CC1	1.7%	?	i	12.7%	i	-2.0%
CCOc1nc2c(c(=O)n(C)c(=O)n2C)n1Cc1ccccc1Cl	-18.6%	4.11µM*	?	-24.0%	?	-24.3%
O=C(c1ccc(CSc2nc3ccncc3[nH]2)cc1)N1CCCCCC1	-38.5%	i	?	?	i	-15.6%
CCOc1ccc2[nH]c(=O)c(CN(Cc3cccs3)Cc3nnnn3C(C)(C)C)cc2c1	1.3%	20.6µM*	i	?	?	-12.7%
S=c1nc[nH]c2nc[nH]c12	1.41µM*!	1.16µM*	0.82µM*	?	?	2.6%
COc1ccc(C2CC(=O)Nc3c2c(=O)n(C)c2nc4ccccc4n32)cc1 (stereo not drawn)	-44.3%	i	i	-1.0%	i	-10.8%
CCOc1ccc(-n2c(C)nc3cc(C(=O)NCCC4=CCCCC4)ccc32)cc1	-30.6%	i	i	2.5%	i	17.8µM*
CC1(C)Cc2cccc(OCC(=O)OCC(=O)NCc3ccccc3)c2O1	-12.8%	?	i	-10.3%	i	-28.6%
CCCCCCCCNC(C)C(O)c1ccc(SC(C)C)cc1 (stereo not drawn)	-102.5%	16.4µM*	i	25.1µM*!	?	?
COc1cc(OC)c2ccc(=O)oc2c1C(CCN1CCCC1)c1ccc(N(C)C)cc1 (stereo not drawn)	-2.0%	i	i	5.2%	?	-11.0%
Cc1nn(Cc2ccc(C(=O)Nc3nccs3)cc2)c(C)c1Cl	-18.3%	20.6µM*	16.4µM*	-11.6%	i	?
Cc1cc(-c2ccnc(-n3ncc(C(=O)NCC4CCCN(C)C4)c3C3CC3)n2)c(C)s1 (stereo not drawn)	.	.	.	.	i	.
COc1cccc(NC(=S)N(CCc2c(C)[nH]c3ccc(C)cc23)Cc2cccs2)c1	-11.7%	?	16.4µM*	?	?	?
SMILES	HepG2 tox	KB-V1 MDR tox	KB-3-1 tox	ATXN2 expr inh	ATXN viability	TGFb inhibitor
Cc1ccc(C(=O)NC2CCc3ccccc3C2=O)cc1 (stereo not drawn)	1.5%	i	i	70.8%	i	-9.9%
CC(C)NC(=O)[C@@H]1C[C@@H](Sc2ccccn2)CN1C1CCN(C)CC1	.	.	.	.	i	.
O=S1(=O)N=C(Oc2ccc(Br)cc2)c2ccccc21	.	i	i	.	.	.
O=C1/C(=C/c2cccnc2)CCc2c1[nH]c1ccccc21	-0.3%	13µM*	i	9.0%	i	-1.3%
CC(=O)c1ccc(N2CCN(c3ncnc4onc(C)c34)CC2)cc1	-6.9%	?	20.6µM*	-13.7%	i	1.7%
Clc1nc(CN2CCOCC2)nc2sc3c(c12)CCC3	0.1%	i	i	-8.8%	i	14.9%
Cn1c(CSc2nnc(SCc3ccccc3)s2)nc2ccccc21	-16.7%	16.4µM*	i	0.7%	i	?
Cc1csc(NC(=O)C2CCN(S(=O)(=O)c3ccccc3F)CC2)n1	-13.1%	14.6µM*	i	-29.5%	i	?
Cc1ccc(C(=O)COC(=O)COc2ccccc2[N+](=O)[O-])s1	12.0%	i	i	-5.5%	i	1.6%
COc1ccc(Sc2ccccc2CN(C)C)cc1OC	-1.2%	i	i	0.3%	i	20.2%
CN(C)c1ccc(C2Nc3ccc4ccccc4c3C3=C2C(=O)CC(C)(C)C3)cc1Br (stereo not drawn)	.	.	.	-13.3%	.	.
Cc1nn(Cc2ccccc2)c(C)c1/C=N/NC(=O)CNc1cccc(C(F)(F)F)c1	-66.7%	i	?	.	.	?
CC(C)(C)C1=CC(=O)C(=O)C(C(C)(C)C)=C1	-87.9%	13µM*	i	.	12.6µM*	15.8µM*
COc1ccc(CNC(=O)C2CCCN(S(=O)(=O)c3ccc4c(c3)CCCN4C(C)=O)C2)cc1 (stereo not drawn)	-21.0%	i	20.6µM*!	0.0%	i	-14.1%
COc1cccc(CNS(=O)(=O)c2ccc3[nH]c4c(c3c2)CCCCC4)c1	22.4µM*	20.6µM*	20.6µM*	?	?	?
COCCn1c(C)cc(C(=O)CSc2nnc(C)s2)c1C	-4.5%	i	i	5.01µM*	i	11.7%
